Results from the supplement of paper PMC12669032.
Several values for one entry are separate records, joined by “and”; a condition that tells them apart may be missing. Identical values can stand only once. Values without a mark were called inactive.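 Rule for the calls: active = AUC reduced over 20% with Padj below 0.05 in at least 2 of 3 replicates; inactive = otherwise.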

Each compound was assayed on Parabacteroides merdae (assay: growth AUC relative to DMSO control (median of replicates) (fraction); higher = more growth (less inhibition), active = hit call of the paper). Conditions: 20 µM; 24 h.
Method in brief: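 In round-bottom 96-well plates sealed with pierced gas-permeable seals, gut bacterial monocultures in mGAM were grown anaerobically at 37 °C from OD600 0.05 with 20 µM compound (1% DMSO). OD600 readings were taken hourly for 24 h, and the minimum OD was set to 0. Area under the growth curve was then normalised to the plate median of solvent-only wells, or to row and column medians on the industrial chemical plate. The value given is the median of three biological replicates grown on separate days.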

Compound	growth AUC
CCC(C)c1cc([N+](=O)[O-])cc([N+](=O)[O-])c1O (configuration not stated)	0.929
CCOP(=S)(OCC)SCSC(C)(C)C	1
CCNc1nc(Cl)nc(NC(C)(C)C#N)n1	1.01
Cc1ccccc1C(=O)Nc1cccc(OC(C)C)c1	0.974
N#CN=C1SCCN1Cc1ccc(Cl)nc1	1.01
COP(=O)(OC)Oc1ccc(S(C)=O)c(C)c1 (configuration not stated)	0.978
COCC(=O)N(c1c(C)cccc1C)[C@H](C)C(=O)OC	1.05
CC(=NC#N)N(C)Cc1ccc(Cl)nc1	1.04 and 0.98
CC1(C)C(C(=O)OC(C#N)c2cccc(Oc3ccccc3)c2)C1(C)C (configuration not stated)	0.965
CNC(=O)Oc1cc(C)c(N(C)C)c(C)c1	0.997
CN(C)C(=S)SSC(=S)N(C)C	0.852
CCOP(=S)(OCC)SCn1nnc2ccccc2c1=O	0.946
[CH3][Hg][Cl]	0.892
CCCCc1c(C)nc(NCC)nc1OS(=O)(=O)N(C)C	0.906
CC1(C)[C@H](/C=C(\Cl)C(F)(F)F)[C@@H]1C(=O)O[C@@H](C#N)c1cccc(Oc2ccccc2)c1	0.957
CCCN(CCOc1c(Cl)cc(Cl)cc1Cl)C(=O)n1ccnc1	0.843
CCOP(=S)(OCC)Oc1cc(Cl)c(Br)cc1Cl	0.962
C/C(=N\NC(=O)Nc1cc(F)cc(F)c1)c1ncccc1C(=O)[O-].[Na+]	1.01
C1=Cc2cccc3cccc1c23	1.02
CCc1ccc(C(=O)NN(C(=O)c2cc(C)cc(C)c2)C(C)(C)C)cc1	0.945
C#CCOc1ccc(CCNC(=O)C(OCC#C)c2ccc(Cl)cc2)cc1OC (configuration not stated)	0.948
COC(=O)c1ccccc1S(=O)(=O)NC(=O)Nc1nc(C)nc(OC)n1	0.962
